CYP2C19 inhib: inhibitors of human CYP2C19; inhibition, % at 5 µM; P33261; CYP2C19 Supersomes, luciferin-H EGE luminescence, 30 min; AID 778; hit rate 21% among 96,000;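 active means CYP2C19 inhibition above a set limit at 5 µM in the primary screen, cut at about 50% in these data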;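 further: plate controls were negative control wells for no effect and 2.5 mM tranylcypromine positive control for full effect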
Target sequence (P33261 whole entry, looked up): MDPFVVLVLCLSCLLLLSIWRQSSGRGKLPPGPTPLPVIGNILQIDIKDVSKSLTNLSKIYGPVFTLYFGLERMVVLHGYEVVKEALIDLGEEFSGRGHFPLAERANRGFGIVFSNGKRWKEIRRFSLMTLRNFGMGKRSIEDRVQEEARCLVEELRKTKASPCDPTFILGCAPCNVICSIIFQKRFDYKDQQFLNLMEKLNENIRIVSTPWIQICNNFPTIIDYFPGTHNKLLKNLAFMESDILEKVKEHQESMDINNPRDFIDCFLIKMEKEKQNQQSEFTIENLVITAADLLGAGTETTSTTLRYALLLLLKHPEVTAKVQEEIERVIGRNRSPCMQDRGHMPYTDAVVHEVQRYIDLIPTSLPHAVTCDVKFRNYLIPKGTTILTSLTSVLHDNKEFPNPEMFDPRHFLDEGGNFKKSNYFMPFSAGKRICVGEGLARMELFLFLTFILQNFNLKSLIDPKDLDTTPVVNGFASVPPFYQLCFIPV
CYP2C9 act: CYP2C9 (human) activation. recombinant CYP2C9, luciferin-H conversion, luminescence; active compounds read high; factor 1 = untreated enzyme, 0 = blocked. activation factor at 5 µM. hit rate 1.4% among 96,000. AID 1024;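 active means activation factor of 2 or more for CYP2C9 at a 5 µM dose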;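 further: 0 = sulfaphenazole-blocked wells and 1 = vehicle-only wells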
Measles CPE: protection of cells from measles virus; Measles virus-infected cells, CPE protection, absorbance; AID 841; hit rate 1.5% among 140,000; protection (pct of control), % at 4 µM; in the data active means protection mostly above about 24%, no sharp cut-off; inactive means mostly below about 26%
CYP2C9 inhib: human CYP2C9 inhibition; CYP2C9 Supersomes, luciferin-H conversion, luminescence; P11712; hit rate 20% among 96,000; inhibition, % at 5 µM; AID 777;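 active means blocking of liver enzyme CYP2C9 beyond about 50% at 5 µM, limit read from the data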
CYP2C19 activ: cytochrome P450 2C19 (human) activation. recombinant CYP2C19, luciferin-H EGE luminescence; active compounds read high; 0 = fully inhibited enzyme, 1 = untreated enzyme. 96,000 tested, under 10 active. activation factor at 5 µM;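 active means activation factor of at least 2 at 5 µM in the primary screen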;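 further: 0 = wells with 2.5 mM tranylcypromine and 1 = vehicle-only wells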
An asterisk follows results filed as active; x = no result shown. Shown are actives, neighbours in structure and some others; about 22% of the full set was active somewhere.

SMILES	CYP2C19 inhib	CYP2C9 act	Measles CPE	CYP2C9 inhib	CYP2C19 activ
Nn1c(COc2ccccc2)nnc1SCC(=O)O	-1	1	13	-2	1
CCOc1ccc(C(C)NC(=O)Cc2ccccc2)cc1OCC (centres undefined)	x	x	8	x	x
Cc1ccc(NC(=O)c2c(C(F)(F)F)nn(C)c2SCc2ccc(Cl)cc2)cc1C	65*	0	17	100*	0.4
Cc1ccc2nc(CSc3nc(C)ccc3C#N)[nH]c2c1	58*	0.5	9	50	0.4
COC(=O)C1=C(C)NC(C)=C(C(=O)OC)C1c1ccc(NC(C)=O)cc1	33	0.5	10	52*	0.7
CC(C)(C)C(=O)Nc1ccccc1C(=O)Nc1cc(Cl)ccc1Cl	29	0.4	10	61*	0.7
O=C(CCn1c(=O)[nH]c2ccccc2c1=O)N1CCN(c2ccc(Cl)cc2)CC1	13	0.8	10	15	0.9
COc1ccc(Cl)cc1S(=O)(=O)N1CCN(C(=O)COc2ccccc2)CC1	62*	1.6	4	-60	0.4
CCNc1nc(NCC)n2c(SCC(=O)c3ccc(C(C)C)cc3)nnc2n1	x	x	3	x	x
CC1S/C(=C(\C#N)C(=O)NCc2ccco2)N(c2ccc(F)cc2)C1=O (centres undefined)	9	1	4	2	0.9
N=c1sccn1CC(=O)Nc1cc(Cl)ccc1Oc1ccccc1	19	0.9	3	10	0.8
CCOC(=O)C1CSC(CC(=O)Nc2ccc(Cl)c(Cl)c2)C(=O)N1 (centres undefined)	18	1.4	11	-37	0.8
C/C(=N/N1CCN(c2ccccn2)CC1)c1cccc([N+](=O)[O-])c1	x	x	3	x	x
CN(C)CCNC(=S)Nc1ccc(Br)cc1	x	x	1	x	x
CCCCOC(=O)c1[nH]c2c(c1C)C(=O)CC(c1cc(OC)c(OC)c(OC)c1)C2 (centres undefined)	42	0.4	9	63*	0.6
O=C(c1cccs1)N1CCC(c2nc3c(nnn3Cc3ccccc3)c(=O)[nH]2)CC1	9	0.4	13	59*	0.9
CCOc1ccc(-c2nnc(Nc3ccc(OC)c(C(=O)N4CCCCC4)c3)c3ccccc23)cc1	x	x	3	x	x
Cc1ccc(Nc2nnc(-c3ccc(N4CCOCC4)c([N+](=O)[O-])c3)c3ccccc23)cc1	x	x	35*	x	x
COc1ccc(CNC(=O)C2CCCN2S(=O)(=O)c2ccccc2)cc1 (centres undefined)	77*	0.7	26	34	0.2
C=CCn1c(SCC(=O)Nc2ccc3c(c2)OCCO3)nnc1-c1ccco1	39	0.6	3	42	0.6
O=C1CCCN1CC(O)CS(=O)(=O)c1ccc(Cl)cc1 (centres undefined)	34	0.9	7	14	0.7
CC1(C)Cc2c(sc3nc(N/N=C/c4ccccc4)[nH]c(=O)c23)CO1	x	x	21*	x	x
Cc1ccc(OCC(O)Cn2c3ccccc3c3ccccc32)cc1 (centres undefined)	63*	0.4	8	60*	0.4
Cc1ccc(Cn2nnc3c(=O)n(Cc4cccc(C)c4)cnc32)cc1	34	2.1*	2	-106	0.7
CC1=CC(C)(C)N2C(=O)C3(C(C#N)=C(N)Oc4cc(O)ccc43)c3c(C)c(C)cc1c32 (centres undefined)	89*	0.1	34	94*	0.1
SMILES	CYP2C19 inhib	CYP2C9 act	Measles CPE	CYP2C9 inhib	CYP2C19 activ
CCOc1ccc(OCC)c(S(=O)(=O)NCc2ccccn2)c1	43	0.9	3	14	0.6
N=c1c(C(=O)NCc2ccccc2)cc2c(=O)n3ccccc3nc2n1Cc1ccco1	26	0.5	16	48	0.7
CCOC(=O)C1=C(C)Nc2sc(C(=O)c3ccc(OC)cc3)c(N)c2C1c1ccc(C(=O)OC)cc1 (centres undefined)	x	x	15	x	x
Cc1cccc(OCC(=O)Nc2ccc3c(c2)OCCO3)c1	70*	0.4	12	58*	0.3
CC(C)c1ccc(NC(=O)C2C3C=CC4(CN(CCCN5CCOCC5)C(=O)C24)O3)cc1 (centres undefined)	7	1.3	4	-25	0.9
COc1ccc(CCNC(=O)C2CCN(S(=O)(=O)c3ccc(OC)c(OC)c3)CC2)cc1	2	1.3	16	-30	1
Cc1ccc(Nc2nc(C(=O)N3CCC(C(=O)N4CCN(C)CC4)CC3)cs2)cc1	77*	0.7	7	30	0.2
CCN1CCN(c2nc(-c3ccncc3)nc3ccccc23)CC1	51*	0.7	5	30	0.5
Cc1ccc(C(=O)Nc2nc(=O)n(C(=O)C3CC3)s2)cc1	-6	0.2	9	79*	1.1
COc1cc(C2C(C#N)=C(N)Oc3n[nH]c(C)c32)cc2c1OCO2 (centres undefined)	55*	0.4	5	63*	0.5
CCC1CCCCN1c1nc2c(C=O)c(C)nn2c2ccccc12 (centres undefined)	x	x	45	x	x
O=C1Nc2ccccc2/C1=N/c1sc2c(c1C(=O)NCCc1ccccc1)CCCC2	26	0.5	10	50	0.7
O=C(O)c1cc2nc(C3CC3)cc(C(F)(F)F)n2n1	-9	1.1	9	-13	1.1
CCOC(=O)C(Cc1c[nH]c2ccccc12)NC(=O)c1ccco1 (centres undefined)	78*	0.3	8	72*	0.2
Cc1cc(C)n2nc(SCc3ncc(-c4ccccc4)o3)nc2n1	86*	0.8	17	19	0.1
OCc1nc2ccccc2n1CCCOc1ccc(Br)cc1	49	0.7	7	26	0.5
CCOc1cc(N2CCOCC2)c(OCC)cc1NC1=NCCCCC1	15	0.9	20	6	0.8
Cc1ccc(S(=O)(=O)Nc2cccc(NC(=O)CN3CCCCC3)c2)cc1	92*	0.1	63*	92*	0.1
O=C(COc1ccc2ccccc2c1CN1CCOCC1)N1CCc2ccccc21	26	0.8	12	24	0.7
Cc1ccccc1S(=O)(=O)Nc1nc2ccccc2nc1N1CCc2ccccc2C1	x	x	36	x	x
CCCn1c(CNC(=O)c2ccccc2)nc2ccccc21	61*	1	2	0	0.4
O=C(NN1CCOCC1)c1cc(-c2ccc(Cl)c(Cl)c2)nc2ccccc12	x	x	8	x	x
CCOC(=O)c1sc(NC(=O)C(OC(C)=O)c2ccccc2)nc1C (centres undefined)	x	x	5	x	x
CC(C)(C)NC(=O)CCN(/N=C/c1ccc([N+](=O)[O-])o1)C1=NS(=O)(=O)c2ccccc21	x	x	27	x	x
Cc1ccc(C(C(=O)NC2CCCCC2)N(Cc2ccco2)C(=O)Cc2c[nH]c3ccccc23)o1 (centres undefined)	54*	0.5	18	46	0.5
SMILES	CYP2C19 inhib	CYP2C9 act	Measles CPE	CYP2C9 inhib	CYP2C19 activ
O=C(NNS(=O)(=O)c1ccccc1[N+](=O)[O-])c1ccc(O)cc1	40	0.3	4	68*	0.6
COc1ccc(C(=O)NCc2ccc3c(c2)OCO3)cc1S(=O)(=O)N(C)Cc1ccccc1	x	x	3	x	x
NC(=O)c1ccc(Cc2ncc(C(F)(F)F)cc2Cl)s1	14	1	17	4	0.9
CCS(=O)(=O)NC(C)C(c1cccs1)N1CCN(c2ccc(F)cc2)CC1 (centres undefined)	36	0.8	9	19	0.6
C=CCc1ccccc1OCC(O)Cn1ccnc1C (centres undefined)	57*	0.8	5	17	0.4
Cc1cccc(N2CCN(C(=O)Cn3cnc4c3c(=O)n(C)c(=O)n4C)CC2)c1C	x	x	14	x	x

Source: PubChem BioAssay (several laboratories)
